Test [1] addresses Nuclear receptor coactivator 3 (Homo sapiens) (UniProt Q9Y6Q9). In words: SRC3 coactivator transcriptional activity inhibitors, confirmation, cell-based, luminescence, quadruplicate (AID 588792).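 Also: 0% = DMSO treated cells and 100% = gossypol at 36 µM.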 The settings on record: HEK293 GAL4-SRC3 luciferase reporter, at 3.6 µM, active compounds read high.
In test [2] the test system is transactivating tegument protein VP16 (Human herpesvirus 1), Gal4-VP16 luciferase reporter. The experiment in a line: VP16 transactivation inhibitors, counter-screen for SRC3 inhibitor project, cell-based, luminescence, high throughput (AID 588794; in the data active = inhibition above about 30%). The settings on record: mammalian cells, VP16-driven luciferase reporter luminescence; at 3.6 µM; active compounds read high. On the technique in general: A counterscreen serves to expose hits that act by an unwanted route or on another target.

Values without a mark were called inactive. The source made the active and inactive calls.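 The calls were made as follows, unless noted: active = mean inhibition over 43.08%, the solvent-only control mean plus 3 SD; inactive = the rest.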

Nuclear receptor coactivator 3 (Homo sapiens), sequence (Q9Y6Q9 whole entry, looked up, the tested form may be a part): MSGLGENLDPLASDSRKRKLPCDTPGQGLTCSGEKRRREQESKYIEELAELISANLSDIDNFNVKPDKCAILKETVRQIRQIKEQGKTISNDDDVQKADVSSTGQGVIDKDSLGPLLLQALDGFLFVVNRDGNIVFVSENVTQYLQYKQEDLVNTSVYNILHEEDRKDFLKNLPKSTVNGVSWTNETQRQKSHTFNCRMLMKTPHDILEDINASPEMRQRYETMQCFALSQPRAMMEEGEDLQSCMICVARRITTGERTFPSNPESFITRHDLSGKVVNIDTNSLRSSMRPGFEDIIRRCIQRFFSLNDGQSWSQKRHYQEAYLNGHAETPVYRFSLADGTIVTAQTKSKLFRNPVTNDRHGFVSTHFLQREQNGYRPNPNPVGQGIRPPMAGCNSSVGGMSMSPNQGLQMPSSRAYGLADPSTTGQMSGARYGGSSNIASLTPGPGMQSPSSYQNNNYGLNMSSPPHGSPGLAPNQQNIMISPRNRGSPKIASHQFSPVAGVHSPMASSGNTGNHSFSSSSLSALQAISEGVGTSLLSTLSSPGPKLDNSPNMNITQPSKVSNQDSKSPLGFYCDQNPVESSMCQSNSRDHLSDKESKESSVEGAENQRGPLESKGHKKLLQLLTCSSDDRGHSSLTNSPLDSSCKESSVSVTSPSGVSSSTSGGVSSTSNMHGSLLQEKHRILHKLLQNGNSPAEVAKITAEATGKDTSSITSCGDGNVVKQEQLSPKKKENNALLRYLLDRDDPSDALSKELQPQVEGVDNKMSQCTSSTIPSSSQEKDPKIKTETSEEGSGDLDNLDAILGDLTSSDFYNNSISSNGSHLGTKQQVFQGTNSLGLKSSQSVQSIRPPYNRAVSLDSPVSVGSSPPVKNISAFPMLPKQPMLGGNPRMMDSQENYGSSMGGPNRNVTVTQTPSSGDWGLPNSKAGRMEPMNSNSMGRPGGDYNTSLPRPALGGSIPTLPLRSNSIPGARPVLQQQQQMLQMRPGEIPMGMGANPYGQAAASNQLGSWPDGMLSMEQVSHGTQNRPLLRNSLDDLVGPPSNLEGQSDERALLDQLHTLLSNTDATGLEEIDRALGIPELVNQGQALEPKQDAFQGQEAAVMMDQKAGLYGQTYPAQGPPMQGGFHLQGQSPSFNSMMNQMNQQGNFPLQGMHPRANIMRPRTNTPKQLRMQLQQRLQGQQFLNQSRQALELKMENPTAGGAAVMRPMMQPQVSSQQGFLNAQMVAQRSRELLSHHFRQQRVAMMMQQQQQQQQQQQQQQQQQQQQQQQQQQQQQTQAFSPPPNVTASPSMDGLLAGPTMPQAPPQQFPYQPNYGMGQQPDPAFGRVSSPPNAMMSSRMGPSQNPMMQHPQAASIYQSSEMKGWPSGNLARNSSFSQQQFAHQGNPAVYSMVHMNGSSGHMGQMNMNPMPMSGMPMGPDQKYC

The term inhibition denotes the drop in the measured response relative to a control, in per cent. For `Cc1cccc(NC(=S)N(CCCN2CCOCC2)Cc2cn(C)c3ccccc23)c1`, the inhibition in test [1] was -2.78%; in test [2], -2.77%.
The corresponding values for `Cc1ccc(-c2c[n+](Cc3cccc(Cl)c3)c3n2CCC3)cc1` are -6.57% and 18.4%.
For `COc1cccc(-c2c(C(=O)N/N=C/c3ccncc3)nnn2-c2nonc2N)c1`, the inhibition was 3.64% in test [1] and 12.9% in test [2].
For `CCCc1nn(C)c(C(=O)Nc2cccc(Cl)c2)c1Cl`, the inhibition in test [1] was 15%; in test [2], 0.8%.
For `O=C(CCc1ccccc1)N/N=C/c1cc(Br)ccc1O`, in that order: 24.5% and 17.2%.
`Cc1ccc(C(=O)N/N=C/c2ccc(-c3cccc(C(F)(F)F)c3)o2)cn1`: the inhibition in test [1] was 6.91%; in test [2] it was 4.45%.
`Cn1nnnc1Sc1ncnc2scc(-c3ccccc3)c12`: the inhibition is -4.36% in test [1] and 2.99% in test [2].
As for `CN[C@H]1CCc2cc(OC)c(OC)c(OC)c2-c2ccc(OC)c(=O)cc21`, the inhibition in test [1] was 40.5%; in test [2], -10.4%.
The corresponding values for `CCCn1c(N)c(C(=O)CSc2ncc(C(F)(F)F)cc2Cl)c(=O)[nH]c1=O` are 14.6% and -5.96%.
For `CCN(CC)c1ccc(/C=N/NC(=O)c2cnccn2)c(O)c1`, in that order: 45.2% (active) and 52.3% (active).
For `COc1cccc(/C=N/Nc2ncnc(Cl)c2N)c1O`, in that order: 78.1% (active) and 71.7% (active).
Regarding `Cc1cc(C(C)(C)C)cc(C)c1Cn1c2[n+](c3ccc(C(F)(F)F)cc31)CCCCC2`, the inhibition is 11% in test [1] and 21.3% in test [2].
The corresponding values for `O=C(Nc1ccccc1Cc1ccccc1)c1ccccc1NS(=O)(=O)c1ccc(Cl)s1` are 4.01% and 24.9%.
For `CS(=O)c1nc(-c2ccc(Br)cc2)cc(-c2ccccc2)c1C#N` (stereo not drawn), in that order: 43.9% (active) and 26.6%.
Consider `Cc1nnsc1-c1onc(C)c1C(=O)Nc1cc(Cl)cc(Cl)c1`, for which the inhibition in test [1] was 15.8%; in test [2], 13.8%.
In the case of `COc1ccc(CNC(=O)COC(=O)c2cc(-c3ccc(Cl)s3)nc3ccccc23)cc1`, the inhibition in test [1] was -14.9%; in test [2], -13.6%.
The corresponding values for `O=C(Nc1ccc2c(c1)CCC2)C1CCN(c2c3c(nc4ncnn24)CCC3)CC1` are 13.5% and 13.2%.
Turning to `O=C1C=CC(=O)N1CCNc1ncc(C(F)(F)F)cc1Cl`, the inhibition in test [1] is 7.05%; in test [2], -14.1%.
The corresponding values for `Cc1nc2ccccn2c1-c1ccnn1S(=O)(=O)c1ccc(F)cc1` are 3.74% and 12.3%.
As to `C#CCN(C[C@@H]1[C@@H](OC(=O)NCc2ccccc2F)[C@@H](OC(=O)NCc2ccccc2F)Cn2c(=O)ccc(=O)n21)S(=O)(=O)c1ccc(C)cc1`, the inhibition in test [1] was -2.92%; in test [2], 24.2%.
The corresponding values for `CCN(CC(=O)Nc1ccc(OC)cc1)C(=O)CSCC(=O)Nc1cc(C)on1` are 5.34% and 5.42%.
For the compound `CCc1cccc(CC)c1C(OC(C)=O)c1cccnc1` (stereo not drawn), the figures for the inhibition in test [1] and in test [2] were -15.7% and -7.1%, respectively.
The corresponding values for `COc1ccc(-n2c(C)cc(C(=O)COc3ccc(C)nc3[N+](=O)[O-])c2C)cc1` are 14.4% and 10.7%.
The corresponding values for `C=CCN1CN(S(=O)(=O)c2cccs2)c2nc3ccccc3nc21` are -9.88% and 7.9%.
For the compound `CCOC(=O)c1c(NC(=O)COc2cccc3c2CCN(C)C3=O)sc2c1CCC2`, the inhibition was -1.43% in test [1] and 10.2% in test [2].
For `COc1ccc(N/N=C2/CCCCC2=O)cc1`, in that order: -38.4% and 21%.
Turning to `C=CCSc1nc2ccccc2n1C(=O)/C=C/c1cc(OC)c(OC)c(OC)c1`, the inhibition was -6.27% in test [1] and -10.3% in test [2].
The corresponding values for `C=CCOn1c(C)c(C(C)=O)c2c3nonc3ccc21` are 42% and 25.4%.
Consider `CCOc1ccc(/C=C/C(O)=C2/C(=O)NC3(C)CC2c2ccccc2O3)cc1OC` (stereo not drawn), for which the inhibition in test [1] was 25.5%; in test [2], 39% (active).
For `O=c1c2ccccc2cnn1CCOc1ccccc1`, the inhibition is -15.3% in test [1] and -21.5% in test [2].
The corresponding values for `O=C(C[n+]1ccccc1)NNc1ccccc1` are 33.2% and 47.4% (active).
The corresponding values for `CCC(C)c1ccc(NC(=S)N2CCN(C(=O)C3CCCO3)CC2)cc1` (stereo not drawn) are 8.54% and -1.88%.
The corresponding values for `O=C(CCN1CCN(c2ccccc2)CC1)Nc1ccc(Cl)cc1` are 3.39% and 1.2%.
Turning to `COc1ccccc1NC(=O)Nc1nnc(Cc2ccccc2F)s1`, the inhibition in test [1] is 5.82%; in test [2] it was 20.4%.
For the compound `COc1ccc(-c2cc(C(=O)N3CCN(c4ncccn4)CC3)c3ccccc3n2)c(OC)c1`, the inhibition is 0.79% in test [1] and -9.7% in test [2].
For `CC(C)(C)c1cc(C(=O)N/N=C/c2ccccc2O)n(-c2ccccc2)n1`, in that order: 35.7% and 40.6% (active).
For `Cc1ccc(Cl)cc1N(Cc1ccc(C(=O)NCc2cccnc2)cc1)S(=O)(=O)c1ccccc1`, in that order: 9.61% and -10.9%.
Regarding `COc1cc2c(ccc3cc(OC)c(OC)c(O)c32)cc1O`, the inhibition in test [1] is 56.5% (active); in test [2] it was -4.29%.
The corresponding values for `C=CC[C@@H](CC(=O)NCCO)C(=O)NC[C@H](OC(=O)[C@@H](CC=C)Cc1ccc(F)cc1)c1ccccc1` are 16.2% and 2.08%.
Consider `CC(C)OC(=O)c1sc2nc(-c3ccccc3)ccc2c1N`, for which the inhibition is 23.7% in test [1] and -2.61% in test [2].
For the compound `CC(=O)c1c(C)[nH]c(C(=O)CSc2nc3ccccc3n2C)c1C`, the inhibition is 2.74% in test [1] and 11.8% in test [2].
For `CCN(C(=O)COC(=O)/C(=C/c1ccccc1)n1nnnc1C)C1CCCCC1`, in that order: 26.9% and 27%.
The corresponding values for `Cn1c(SCC(=O)Nc2ccc(Cl)cc2)nc(O)cc1=O` are -1.75% and -9.43%.
The corresponding values for `Cc1[nH]c2ccccc2c1C(=O)CN1C(=O)NC2(CC(C)CC(C)(C)C2)C1=O` (stereo not drawn) are 11.9% and -5.15%.
Consider `CCOC(=O)CN(C(=O)COc1nc(C)cc(C)c1C#N)c1ccc(Cl)cc1`, for which the values for the inhibition in test [1] and in test [2] were 4.25% and 1.1%, respectively.
For the compound `O=C(/C=C/c1ccc([N+](=O)[O-])cc1)c1ccccc(=O)c1O`, the inhibition is 33% in test [1] and 37.5% (active) in test [2].
As for `CCN1C/C(=C\c2cccc([N+](=O)[O-])c2)C(=O)/C(=C/c2cccc([N+](=O)[O-])c2)C1`, the inhibition is -110% in test [1] and 80.6% (active) in test [2].
For `O=C(Oc1ccc(F)cc1C(=O)/C=C/c1cccs1)c1cccc([N+](=O)[O-])c1`, in that order: -13.7% and -23.3%.
`Cc1cc(C)n(CCC(=O)N/N=C/c2ccccc2O)n1`: the inhibition in test [1] was 18%; in test [2], 4.14%.
The corresponding values for `CCOc1ccccc1/C=C/c1onc(C)c1S(=O)(=O)N1CCC(C(=O)N(CC)CC)CC1` are 5.63% and 3.37%.
Regarding `COC(=O)COc1cccc(NC(=O)c2cccs2)c1`, the figures for the inhibition in test [1] and in test [2] were -1.66% and -12.7%, respectively.
For `CCOc1cccc(-n2nnnc2-c2ccc(OC)cc2)c1`, in that order: 7.46% and 14.6%.
For `Cc1cccc(C)c1-n1c(C)cc(/C=N\NC(=O)CC(=O)NC2CCCCC2)c1C`, in that order: -17.4% and -15.1%.
As to `Cc1cccc(Nc2nc(-c3c(C)nc4ccccn34)cs2)c1`, the inhibition in test [1] was 19.1%; in test [2] it was 24.4%.

These data come from PubChem BioAssay.
